# About 2,000 (36%) of roughly 5,500 compounds were called active. Not shown: some 18% with an inconclusive outcome. This is one part of the list. Unmarked numbers belong to inactive results. Cut-off read from the data, not from the text of the source: active = normalized growth mostly below about 0.91 (no sharp cut-off); inconclusive = no clear call, values can overlap the other calls; inactive = mostly above about 0.92.
# Experiment: chemical genetic growth profiling, strain panel (AID 1159580);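 note: tested at 20 µM; growth read once vehicle control cultures reached saturation at 30 °C; 1 = growth at the plate median or of vehicle wells; lower values mean less growth of the strain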
# Conditions: S. cerevisiae deletion strains, growth OD
# [1] = locus YAL013W, strain DEP1, hits give low values
# [2] = locus YMR307W, strain GAS1, hits give low values
# [3] = locus YNL128W, strain TEP1, hits give low values
# [4] = locus YNL153C, strain GIM3, hits give low values
# [5] = locus YNL322C, strain KRE1, hits give low values
# [6] = locus YPL055C, strain LGE1, hits give low values
# [7] = locus YAL040C, strain CLN3, hits give low values
# [8] = locus YCL061C, strain MRC1 (second series), hits give low values
# [9] = locus YDR150W, strain NUM1, hits give low values
# [10] = locus YDR363W, strain ESC2, hits give low values
# [11] = locus YER002W, strain NOP16, hits give low values
# [12] = locus YGR229C, strain SMI1, hits give low values
# [13] = locus YNL175C, strain NOP13, hits give low values
# [14] = locus YNL197C, strain WHI3, hits give low values
# [15] = locus YNL224C, strain SQS1, hits give low values
# [16] = locus YOR083W, strain WHI5 (second series), hits give low values
# [17] = locus YPL241C, strain CIN2, hits give low values
# [18] = locus YGR078C, strain PAC10, hits give low values
# [19] = locus YMR263W, strain SAP30, hits give low values
# [20] = locus YJR075W, strain HOC1, hits give low values
smiles,measurement,setting,value
CC1=CC(=O)C2=C(C)CC[C@@H]3[C@H](OC(=O)[C@H]3C)[C@@H]12,normalized growth,[1],1
same,normalized growth,"locus YBR021W, strain FUR4, hits give low values",0.965
same,normalized growth,"locus YBR229C, strain ROT2, hits give low values",0.987
same,normalized growth,"locus YCL029C, strain bik1, hits give low values",0.975
same,normalized growth,"locus YDL035C, strain GPR1, hits give low values",0.998
same,normalized growth,"locus YDL074C, strain BRE1, hits give low values",0.986
same,normalized growth,"locus YDL101C, strain DUN1, hits give low values",0.995
same,normalized growth,"locus YDL185W, strain tfp1, hits give low values",0.978
same,normalized growth,"locus YDL192W, strain arf1, hits give low values",1.01
same,normalized growth,"locus YDR101C, strain arx1, hits give low values",0.981
same,normalized growth,"locus YDR162C, strain NBP2, hits give low values",1.01
same,normalized growth,"locus YDR318W, strain mcm21, hits give low values",1
same,normalized growth,"locus YDR388W, hits give low values",0.981
same,normalized growth,"locus YDR502C, strain sam2, hits give low values",0.983
same,normalized growth,"locus YEL061C, strain CIN8, hits give low values",0.997
same,normalized growth,"locus YER110C, hits give low values",0.979
same,normalized growth,"locus YER155C, strain BEM2, hits give low values",0.987
same,normalized growth,"locus YER167W, strain BCK2, hits give low values",0.992
same,normalized growth,"locus YGL078C, strain dbp3, hits give low values",0.977
same,normalized growth,"locus YGL086W, strain mad1, hits give low values",0.979
same,normalized growth,"locus YGL248W, strain PDE1, hits give low values",1.01
same,normalized growth,"locus YGR135W, strain pre9, hits give low values",0.997
same,normalized growth,"locus YGR252W, strain gcn5, hits give low values",1.07
same,normalized growth,"locus YHR030C, strain SLT2, hits give low values",0.99
same,normalized growth,"locus YHR079C, strain IRE1 (second series), hits give low values",0.985
same,normalized growth,"locus YHR094C, strain hxt1, hits give low values",0.991
same,normalized growth,"locus YHR129C, strain ARP1, hits give low values",0.997
same,normalized growth,"locus YHR200W, strain rpn10, hits give low values",0.998
same,normalized growth,"locus YIL066C, strain RNR3, hits give low values",0.999
same,normalized growth,"locus YIL073C, strain SPO22, hits give low values",0.99
same,normalized growth,"locus YIL125W, strain kgd1, hits give low values",0.986
same,normalized growth,"locus YIR030C, strain dcg1, hits give low values",0.985
same,normalized growth,"locus YJL095W, strain BCK1, hits give low values",1.04
same,normalized growth,"locus YJL134W, strain LCB3, hits give low values",0.992
same,normalized growth,"locus YJL168C, strain set2, hits give low values",0.984
same,normalized growth,"locus YJL187C, strain SWE1 (second series), hits give low values",1.01
same,normalized growth,"locus YJR043C, strain POL32, hits give low values",1.01
same,normalized growth,"locus YKL009W, strain mrt4, hits give low values",1
same,normalized growth,"locus YKL068W, hits give low values",0.985
same,normalized growth,"locus YKL085W, strain MDH1 (second series), hits give low values",0.995
same,normalized growth,"locus YKL085W, strain MDH1, hits give low values",0.995
same,normalized growth,"locus YKL190W, strain CNB1, hits give low values",1.01
same,normalized growth,"locus YKR001C, strain vps1, hits give low values",0.965
same,normalized growth,"locus YLR039C, strain RIC1, hits give low values",1.02
same,normalized growth,"locus YLR058C, strain SHM2, hits give low values",1
same,normalized growth,"locus YLR102C, strain apc9, hits give low values",0.981
same,normalized growth,"locus YLR262C, strain YPT6, hits give low values",1.01
same,normalized growth,"locus YLR268W, strain sec22, hits give low values",0.976
same,normalized growth,"locus YLR330W, strain CHS5, hits give low values",0.993
same,normalized growth,"locus YLR342W, strain FKS1 (second series), hits give low values",0.989
same,normalized growth,"locus YLR371W, strain rom2, hits give low values",0.959
same,normalized growth,"locus YLR418C, strain cdc73, hits give low values",1.01
same,normalized growth,"locus YML016C, strain PPZ1, hits give low values",0.99
same,normalized growth,"locus YML032C, strain rad52, hits give low values",1.01
same,normalized growth,"locus YML124C, strain tub3, hits give low values",0.989
same,normalized growth,"locus YMR078C, strain ctf18, hits give low values",1
same,normalized growth,"locus YMR223W, strain ubp8, hits give low values",1.03
same,normalized growth,[2],1
same,normalized growth,"locus YNL067W, strain RPL9B, hits give low values",1.02
same,normalized growth,[3],0.984
same,normalized growth,[4],1.01
same,normalized growth,"locus YNL233W, strain BNI4, hits give low values",1
same,normalized growth,"locus YNL250W, strain rad50, hits give low values",0.995
same,normalized growth,"locus YNL271C, strain bni1, hits give low values",0.984
same,normalized growth,"locus YNL298W, strain CLA4, hits give low values",0.99
same,normalized growth,"locus YNL307C, strain MCK1, hits give low values",0.971
same,normalized growth,[5],1
same,normalized growth,"locus YNR052C, strain pop2, hits give low values",0.996
same,normalized growth,"locus YOL012C, strain htz1",0.989
same,normalized growth,"locus YOL147C, strain pex11, hits give low values",0.987
same,normalized growth,"locus YOR061W, strain CKA2, hits give low values",0.992
same,normalized growth,"locus YOR069W, strain VPS5, hits give low values",0.986
same,normalized growth,"locus YOR136W, strain idh2, hits give low values",0.971
same,normalized growth,"locus YOR144C, strain elg1, hits give low values",0.988
same,normalized growth,"locus YOR184W, strain ser1, hits give low values",0.974
same,normalized growth,"locus YOR316C, strain cot1, hits give low values",0.984
same,normalized growth,[6],0.999
same,normalized growth,"locus YPR119W, strain clb2, hits give low values",1
same,normalized growth,"locus YPR141C, strain kar3, hits give low values",0.98
same,normalized growth,"locus YPR163C, strain tif3, hits give low values",0.978
same,normalized growth,"locus YPR167C, strain met16, hits give low values",1.02
same,normalized growth,"strain wtn01, hits give low values",0.971
CC(C)(C)c1cc(C=C(C#N)C#N)cc(C(C)(C)C)c1O,normalized growth,[7],0.965
same,normalized growth,[8],1.01
same,normalized growth,[9],1.01
same,normalized growth,[10],1.03
same,normalized growth,[11],1.02
same,normalized growth,[12],1.02
same,normalized growth,[2],0.999
same,normalized growth,[3],0.973
same,normalized growth,[4],0.821
same,normalized growth,[13],0.943
same,normalized growth,[14],0.884 (active)
same,normalized growth,[15],0.931
same,normalized growth,[16],0.85 (active)
same,normalized growth,[17],1
N#C/C(=C/c1ccc(O)c(O)c1)C(N)=S,normalized growth,[1],0.959
same,normalized growth,[7],0.973
same,normalized growth,[8],0.997
same,normalized growth,[10],0.73 (active)
same,normalized growth,[11],0.995
same,normalized growth,[18],0.995
same,normalized growth,[12],0.972
same,normalized growth,[19],0.956
same,normalized growth,[2],1
same,normalized growth,[4],0.988
same,normalized growth,[13],0.977
same,normalized growth,[14],0.98
same,normalized growth,[15],0.985
same,normalized growth,[16],0.958
same,normalized growth,[17],0.975
N#CC(C#N)=Cc1ccc(O)c(O)c1,normalized growth,[1],1
same,normalized growth,[7],1.01
same,normalized growth,[8],1
same,normalized growth,[9],0.998
same,normalized growth,[10],1.02
same,normalized growth,[11],0.992
same,normalized growth,[12],0.982
same,normalized growth,[20],0.959
same,normalized growth,[2],0.988
same,normalized growth,[13],0.998
same,normalized growth,[14],0.995
same,normalized growth,[15],0.998
same,normalized growth,[16],1.03
N#C/C(=C\c1ccc(O)c(O)c1)C(=O)NCCCc1ccccc1,normalized growth,[7],0.98
same,normalized growth,[8],1
same,normalized growth,[9],0.991
same,normalized growth,[10],1.01
same,normalized growth,[11],0.993
same,normalized growth,[18],1
same,normalized growth,[12],0.941
same,normalized growth,[2],0.996
same,normalized growth,[3],0.996
same,normalized growth,[13],0.998
same,normalized growth,[14],1.01
same,normalized growth,[15],1
same,normalized growth,[5],1
same,normalized growth,[16],1.01
same,normalized growth,[6],0.991
N#C/C(=C\c1ccc(O)c(O)c1)C(=O)c1ccc(O)c(O)c1,normalized growth,[7],1
same,normalized growth,[8],0.995
same,normalized growth,[9],0.997
same,normalized growth,[10],0.994
same,normalized growth,[11],1.02
same,normalized growth,[18],0.99
same,normalized growth,[12],1.03
same,normalized growth,[2],0.99
same,normalized growth,[4],1.04
same,normalized growth,[13],0.961
same,normalized growth,[14],0.994
same,normalized growth,[15],1
same,normalized growth,[5],0.99
same,normalized growth,[16],0.999
same,normalized growth,[17],0.991
N#C/C(=C\c1ccc(O)c(O)c1)C(=O)NCCc1ccccc1,normalized growth,[7],0.986
same,normalized growth,[8],0.987
same,normalized growth,[9],0.988
same,normalized growth,[10],1
same,normalized growth,[11],0.995
same,normalized growth,[18],1.01
same,normalized growth,[12],0.952
same,normalized growth,[20],0.99
same,normalized growth,[19],1
same,normalized growth,[2],1.01
same,normalized growth,[3],0.999
same,normalized growth,[13],1
same,normalized growth,[14],1
same,normalized growth,[15],0.998
same,normalized growth,[5],1
same,normalized growth,[16],0.994
same,normalized growth,[17],0.996
N#C/C(=C\c1ccc(O)c(O)c1)C(=O)NCCCNC(=O)/C(C#N)=C/c1ccc(O)c(O)c1,normalized growth,[7],0.994
same,normalized growth,[8],1.01
same,normalized growth,[10],0.999
same,normalized growth,[11],0.987
same,normalized growth,[18],0.992
same,normalized growth,[12],0.758 (active)
same,normalized growth,[2],0.982
same,normalized growth,[13],1.01
same,normalized growth,[14],0.988
same,normalized growth,[15],1
same,normalized growth,[5],0.981
same,normalized growth,[16],1.01
same,normalized growth,[17],0.997
